Assay outcomes as filed in PubChem BioAssay.
Hits are enriched below; roughly 21% of the tested compounds scored in any of these assays.
Shiga toxin inh: Shiga toxin inhibition; Vero cells, Shiga toxin protein synthesis inhibition reporter; inhibition, % at 38.7 µM; 290,000 compounds, 9.2% hits; in the data active = inhibition mostly above about 28%, no sharp cut-off; inactive = mostly below about 43%
Sm TGR inh: blocks Schistosoma mansoni thioredoxin glutathione reductase; 360,000 compounds, 3% hits; purified TGR, DTNB reduction, TNB absorbance 405 nm; Potency, µM (doses to about 114 µM), most hits filed as inhibitors; note: nearly all actives have a fitted effect of over 60% in size
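Kinetic colorimetric format: TGR-catalysed, NADPH-driven DTNB reduction monitored via TNB absorbance. Enzyme dispensed at 20 nM; compound exposure 15 min at room temperature before reaction start.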
Pf growth 96h: P. falciparum growth inhibition at 96 hour, primary screen for plastid delayed-death inhibitors | AID 504834 | P. falciparum luciferase reporter growth, 96 h | 320,000 compounds, 6.9% hits | Potency, µM (series often up to 28.7 µM), actives largely listed as inhibitors
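Plates of compound plus infected erythrocytes (2% hematocrit, 0.05% parasitemia final) incubate 96 hours, 37 C, 5% CO2. Detection reagent added; reduced luminescence from the parasites' luciferase reporter flags inhibition.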
NS1 inh: blocks influenza NS1 protein function. Potency, µM (series often up to 46.1 µM). AID 2326. 270,000 compounds, 0.4% hits; calls by dose curve; note: actives are rising curves; nearly all actives have a fitted effect of over 50% in size
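Read-out: OD600 growth recovery of NS1-expressing budding yeast. Cells grown overnight at 30C in -URA glucose medium, washed, resuspended and diluted 1:100 in 2% galactose assay medium, pH 6.0. Same strain lacking NS1 served as positive control.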
CHX counter: affects cycloheximide protein synthesis inhibition readout, counter-screen; 300,000 compounds, 12% hits; AID 2314; max response, %; cell reporter, cycloheximide protein synthesis inhibition counterscreen; in the data active = max response mostly above about 13%, no sharp cut-off; inactive = mostly below about 14%; note: read at 38.3 µM for the half of the compounds with a filed dose
Pf growth 48h: P. falciparum growth inhibition at 48 hours (one generation); Potency, µM (highest dose often 28.7 µM), hits mostly inhibitors; 310,000 compounds, 5.9% hits; P. falciparum luciferase growth in erythrocytes, 48 h
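Luciferase-expressing parasites in RBCs, 2% Hct / 0.1% parasitemia final; RPMI 1640 + 0.5% Albumax; 37 C, 5% CO2, one generation; luminescence read-out, lower signal = inhibition.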
NS1 inh valid: influenza NS1 function inhibition validation | influenza NS1 function cell assay, 15-point titration | shares compounds with NS1 inh | activity change, negative = inhibition, % at 32.9 µM | AID 492980 | 1,400 tested, under 10 active; calls by dose curve
PR8 titer: influenza NS1 inhibitors: inhibition of influenza A/PR/8/34 replication. 95 compounds, 30% hits. shares compounds with NS1 inh. MDCK infected influenza A/PR/8/34, virus titer TCID50; stronger effect = lower value. virus titer (log TCID50), log10 TCID50 at 5 µM; call rule not given here
Of the large screens only hits and unclear results are named; the others gave an inactive call (follow-up assays come after a bar, where shown). Unless noted, calls come from the whole dose curve; as a rule, active = well fitted curve in the direction sought with a large enough effect; inconclusive = small, poorly fitted or top-dose-only effect, or another doubt; inactive = no such curve, though single readings can be large; an effect the other way counts as inactive or inconclusive.

O=C(O)c1cc(NS(=O)(=O)c2ccc(NCc3ccccc3)c([N+](=O)[O-])c2)cc(C(=O)O)c1	NS1 inh 14µM | NS1 inh valid inactive
CC(=O)c1cccc(S(=O)(=O)N2CCN(c3nc4cc(C)cc(C)c4cc3C#N)CC2)c1	NS1 inh 10µM, Pf growth 48h inconclusive | NS1 inh valid inactive
CC(C)(C)c1nc(N2CCN(C(=O)c3ccco3)CC2)c2nnn(Cc3ccccc3Cl)c2n1	NS1 inh 13µM, Pf growth 48h 1.7µM (no result: Pf growth 96h) | NS1 inh valid inconclusive
Cc1c(C(=O)N(C)C)sc2c1c(=O)n(-c1ccc(Cl)c(Cl)c1)c(=O)n2CC(=O)Nc1cccc(C(F)(F)F)c1	none (no result: Shiga toxin inh, Pf growth 96h, NS1 inh, CHX counter, Pf growth 48h)
O=[N+]([O-])c1ccc(CNc2cccc(Cl)c2)s1	Pf growth 48h inconclusive
Cn1cnc(S(=O)(=O)N2CCCC(C(=O)Nc3ccc(OC(F)(F)F)cc3)C2)c1 (centres undefined)	none (no result: Shiga toxin inh, Pf growth 96h, NS1 inh, CHX counter, Pf growth 48h)
COc1ccc(-c2noc(N3CCC(C(=O)Nc4cc(OC)ccc4OC)CC3)n2)cc1	Pf growth 48h inconclusive
CCOc1cc2c(cc1OCC)C(c1c(F)cccc1Cl)CC(=O)N2 (centres undefined)	none (no result: Shiga toxin inh, Pf growth 96h, NS1 inh, CHX counter, Pf growth 48h)
CCC1CCCCN1CCCNC(=O)Cn1c2ccccc2c2nc(=O)cc(C)n21 (centres undefined)	none
COc1ccccc1-n1c(=O)c2c3c(sc2n(C)c1=O)CN(C(C)=O)CC3	none (no result: Shiga toxin inh, Pf growth 96h, NS1 inh, CHX counter, Pf growth 48h)
O=C(Nc1nc(-c2ccco2)c(-c2ccco2)s1)C1CC(=O)N(c2ccc3c(c2)OCCO3)C1 (centres undefined)	Sm TGR inh 11.2µM, NS1 inh 10µM | NS1 inh valid inactive
COc1ccc(-c2nn(-c3ccccc3)cc2/C=N/NC(=O)c2cccc(S(=O)(=O)Nc3ccccc3OC)c2)cc1	Pf growth 96h 2.3µM, NS1 inh 10µM, Pf growth 48h 3.3µM | NS1 inh valid inactive
CCCC(=O)NC(=S)Nc1ccc(N2CCN(C(=O)c3cccs3)CC2)cc1	Sm TGR inh inconclusive, Pf growth 48h inconclusive (no result: NS1 inh)
CCn1c2ccccc2c2cc(NC(=O)COC(=O)c3cccc(S(=O)(=O)NC)c3)ccc21	NS1 inh 10µM | NS1 inh valid inactive | PR8 titer 7.3
FC(c1nc2ccccc2[nH]1)C(F)(F)F (centres undefined)	none
Cc1ccc(C)c(S(=O)(=O)Nc2ccccc2C(=O)Nc2ccc(S(=O)(=O)Nc3ncccn3)cc2)c1	Pf growth 96h inconclusive, NS1 inh 11.2µM, Pf growth 48h inconclusive | NS1 inh valid inactive
CCC(C)(C)NC(=O)CN(C(=O)C(=O)Nc1ccc2c(c1)OCCO2)N1CCOCC1	Pf growth 96h inconclusive
O=C(Cc1ccc([N+](=O)[O-])cc1)NCc1ccc2c(c1)OCO2	Pf growth 96h inconclusive
Nc1nonc1-n1nnc(C(=O)N/N=C/c2ccco2)c1CSc1ccccc1	NS1 inh inconclusive | NS1 inh valid inactive
COc1ccccc1C1C2CCCCC2(O)CCN1CC(=O)Nc1ccccc1 (centres undefined)	Pf growth 96h inconclusive, Pf growth 48h inconclusive
Cc1c(C)c2ccc(OC(C)C(=O)N[C@@H](Cc3c[nH]c4ccccc34)C(=O)O)c(C)c2oc1=O (some centres undefined)	NS1 inh 10µM, Pf growth 48h inconclusive | NS1 inh valid inactive
COc1ccc2c(c1)CCC/C2=N\Nc1nc(C(=O)NN)cs1	Shiga toxin inh 75.8, Pf growth 96h inconclusive, NS1 inh 8.91µM, CHX counter 46.1, Pf growth 48h 10.4µM | NS1 inh valid inactive
COC(=O)C1CCCN1S(=O)(=O)c1ccc([N+](=O)[O-])cc1 (centres undefined)	Pf growth 96h inconclusive (no result: Shiga toxin inh)
c1coc(CN(Cc2cccs2)Cc2nnnn2C2CCCCC2)c1	Pf growth 48h inconclusive
Cc1ccc(-c2nnc(Nc3ccc(OCC(N)=O)cc3)c3ccccc23)cc1S(=O)(=O)N(C)C	none (no result: Shiga toxin inh, Pf growth 96h, NS1 inh, CHX counter, Pf growth 48h)
CCC(C)C(NC(=O)c1ccccc1NC(=O)c1ccco1)C(=O)NC1CCCCC1 (centres undefined)	NS1 inh 4.47µM, Pf growth 48h 9.28µM | NS1 inh valid inactive
O=c1cc(O)n(-c2ccccc2F)c(=S)[nH]1	Sm TGR inh inconclusive, NS1 inh 3.16µM (no result: Pf growth 96h) | NS1 inh valid inactive
CC(C)OC(=O)c1cc2c(ccn2C)n1CC(=O)N(Cc1ccccc1)c1ccccc1	Pf growth 96h inconclusive, NS1 inh 11µM, Pf growth 48h inconclusive | NS1 inh valid inactive
CC1Cc2ccccc2N1S(=O)(=O)c1cnc(Cl)c(Cl)c1 (centres undefined)	Pf growth 96h inconclusive, Pf growth 48h inconclusive
COc1cccc(-c2cc(=O)c3cc(NC(=O)c4ccc(N(C)C)cc4)ccc3[nH]2)c1	Pf growth 96h 13µM, NS1 inh 13µM, Pf growth 48h 10µM | NS1 inh valid inactive
CCCCn1c(N)c(N(CC(C)C)C(=O)C2CCN(S(=O)(=O)c3ccc(F)cc3)CC2)c(=O)[nH]c1=O	Pf growth 96h inconclusive, Pf growth 48h inconclusive
COc1ccc(-c2c(C)nc(N)nc2-c2ccc(OCc3ccc(C)cc3)cc2O)cc1OC	Pf growth 96h inconclusive, NS1 inh 3.16µM, Pf growth 48h inconclusive | NS1 inh valid inactive
CCOc1cccc(C2/C(=C(/O)c3ccc4c(c3)CC(C)O4)C(=O)C(=O)N2CCN2CCOCC2)c1 (centres undefined)	none
O=S(=O)(c1ccc2nc(-c3ccco3)c(-c3ccco3)nc2c1)N1CCOCC1	Sm TGR inh 1.6µM, NS1 inh 1µM, Pf growth 48h 12µM | NS1 inh valid inactive
S=C(NCCCN1CCOCC1)N1CCN(c2nc(-c3ccc(Cl)cc3)cs2)CC1	none
Cc1ccc(C(=O)COC(=O)c2cn(-c3ccccc3)nc2-c2ccccc2)cc1[N+](=O)[O-]	Pf growth 96h inconclusive
COc1ccc(NS(=O)(=O)c2ccc3nc(COc4cccc5ccccc45)[nH]c3c2)cc1	Pf growth 96h inconclusive, NS1 inh 22µM, Pf growth 48h inconclusive | NS1 inh valid inactive
CCOC(=O)C1=C(COc2ccccc2)NC(=O)NC1c1cccc([N+](=O)[O-])c1 (centres undefined)	Pf growth 96h inconclusive
CCN(CC)c1ccc(/C=N/NC(=O)c2ccc([N+](=O)[O-])cc2)cc1	none (no result: NS1 inh)
COCCn1nnnc1C(c1cc2ccc(OC)cc2[nH]c1=O)N1CCN(C2CCCCC2)CC1 (centres undefined)	Pf growth 96h inconclusive, NS1 inh 4.47µM, Pf growth 48h inconclusive | NS1 inh valid inactive | PR8 titer 7.5
Cc1cccn2c(=O)c3cc(C#N)c(=O)n(CC4CCCO4)c3nc12 (centres undefined)	Pf growth 96h inconclusive, Pf growth 48h inconclusive
Cc1ccc(NC(=O)CC(=O)c2ccc([N+](=O)[O-])cc2)cc1S(=O)(=O)Nc1cccc(Cl)c1	Pf growth 96h inconclusive, NS1 inh 14.1µM, Pf growth 48h inconclusive | NS1 inh valid inactive | PR8 titer 7.5
NC(=O)CNC(=O)[C@@H]1CC2(CC(c3cccc([N+](=O)[O-])c3)=NO2)CN1C(=O)c1ccccc1 (some centres undefined)	Pf growth 96h inconclusive
c1ccc(-n2c(SCC3CCCCO3)nnc2-c2cccs2)cc1 (centres undefined)	NS1 inh inconclusive | NS1 inh valid inconclusive
